High-throughput results (PubChem)
Resorufin fluor – compound fluoresces in the resorufin spectral region. 0.04% of 59,000 active. max dye-equivalent concentration, M. Compound fluorescence, resorufin region 547/598 nm, buffer; hits give high values
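Dye-equivalent concentration values derive from comparing each well's 547/598 nm fluorescence against resorufin standards included on every plate. Incubation was 15 min at room temperature in 100 mM Tris, pH 8.0.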
Fluorescein fluor – compound fluoresces in the fluorescein spectral region; Compound autofluorescence, 480/540 nm, fluorescein-equivalent; hits give high values; max fluorescein-equivalent concentration, M; 0.91% of 59,000 active; in the data active = max fluorescein-equivalent concentration above about 10 nM; inconclusive = between about 1.1 nM and that limit
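In this qHTS profile, compound fluorescence was measured with a 480 nm/540 nm filter pair following a 15-min room-temperature incubation in 100 mM Tris (pH 8.0). A six-point fluorescein series on each plate served for normalization.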
A488 fluor – A488 region autofluorescence. compound autofluorescence, A488 spectral region, dye equivalency; Compound Type: qHTS ECL - MLSMR. max dye equivalency, M. 0.1% of 59,000 active. AID 591
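Compound autofluorescence was read in 100 mM Tris pH 8.0 after 15 min at room temperature, ex 480 nm/em 540 nm. Intensities were converted to A488 dye-equivalent concentration using an on-plate six-point A488 standard curve.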
Rhodamine autofl – rhodamine region autofluorescence | Rhodamine-region fluorescence, 547/598 nm, Tris buffer; hits give high values | max dye-equivalent concentration, M | 0.05% of 59,000 active | AID 594; in the data active = max dye-equivalent concentration above about 11 nM; inconclusive = between about 1.1 nM and that limit
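A six-point rhodamine series on each plate calibrates the signal. Compounds sit in 100 mM Tris (pH 8.0) for 15 min at ambient temperature before imaging through 547 nm/598 nm filters.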
Texas Red fluor – Texas Red region autofluorescence | Compound fluorescence, Texas Red channel, 547/618 nm; hits give high values | max dye-equivalent concentration, M | 0.06% of 59,000 active | AID 587; in the data active = max dye-equivalent concentration above about 10 nM; inconclusive = between about 1.1 nM and that limit
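Compound fluorescence was read after 15 min at room temperature in 100 mM Tris, pH 8.0, using 547 nm excitation and 618 nm emission across a concentration series. It was expressed as Texas Red dye-equivalent concentration from an on-plate standard curve.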
Large screens that a line does not name were inactive; ! = repeats disagree. An excerpt weighted towards active compounds, which were near 0.9% of everything screened. Unless noted, no rule for the calls is given here.

Cc1ccc(N2C(=O)[C@@H]3[C@H](C2=O)C2c4ccccc4C=CN2[C@@H]3C(=O)c2ccco2)cc1 (stereo not given in full)	Fluorescein fluor 1.1e-08M, Texas Red fluor inconclusive
CCCCCCCCCCCCCCCC(=O)NC[C@@H](COP(=O)([O-])OCC[N+](C)(C)C)OCC	none
CC(=O)C1=C(C)OC(N)=C(C#N)C1c1ccco1 (stereo not given)	Fluorescein fluor inconclusive
C[C@@H](COc1ccc(/C=C\c2ccccc2)cc1)[N+](C)(C)C	Fluorescein fluor inconclusive
C=CCn1c(=O)/c(=C/c2ccc(O)cc2)s/c1=C(/C#N)c1nnc2n1CCCCC2	Fluorescein fluor 9.4e-08M, A488 fluor inconclusive
CCOC(=O)c1cnn2c(C(F)(F)F)cc(-c3ccco3)nc12	none
CCN(CC)CCC[C@H](C)Nc1c2ccc(Cl)cc2nc2ccc(OC)cc12	Fluorescein fluor 9.02e-08M, A488 fluor inconclusive
CCNc1cccc2c1C(=O)N(C)C2=O	Fluorescein fluor 2.69e-07M, A488 fluor 1.28e-08M
CN(C)CC[C@H](c1ccc(Cl)cc1)c1ccccn1	Fluorescein fluor 1.3e-08M!, Texas Red fluor inconclusive
C1=C(c2ccc(-c3ccccc3)cc2)Nc2ncnn2C1c1ccco1 (stereo not given)	Fluorescein fluor 1.4e-07M, A488 fluor inconclusive
Cc1c(N=C2Nc3cccc4cccc2c34)c(=O)n(-c2ccccc2)n1C	Fluorescein fluor 1.5e-07M, A488 fluor inconclusive
COc1ccc(CNC(=O)C(C#N)c2nc3ccccc3nc2N2CCCC2)cc1 (stereo not given)	Fluorescein fluor 3.5e-07M, A488 fluor 2.1e-08M
COc1cccc(Nc2ncc3nc(-c4ccccc4)c(=O)n(C[C@H]4CCCO4)c3n2)c1	Fluorescein fluor 1.14e-08M
CCN(CC)c1ccc2cc(-c3nnc(-c4ccncc4)o3)c(=O)oc2c1	Fluorescein fluor 1e-06M, A488 fluor 4.8e-08M
Cc1nn2cnc3sc4c(c3c2nc1=O)CCCC4	Fluorescein fluor 1e-08M
CCCCCCCCCCCCCCCCCCNC(=O)OC[C@@H](COP(=O)([O-])OCC[n+]1ccsc1)OC	Fluorescein fluor inconclusive, Texas Red fluor inconclusive
Cc1cn([C@H]2C=C[C@H](CO)O2)c(=O)[nH]c1=O	Fluorescein fluor inconclusive, Texas Red fluor inconclusive
O=C1C(=O)c2ccccc2C(O)=C1Cc1ccccc1	Fluorescein fluor inconclusive
O=C(O)CCCC[C@H]1CCSS1	Fluorescein fluor inconclusive, Texas Red fluor inconclusive
COc1ccc(CNC(=O)C(C#N)c2nc3ccccc3nc2N2CCN(C)CC2)cc1 (stereo not given)	none
Cc1c(C(=O)O)c(O)cc2c1C(=O)c1c(O)c([C@@H]3O[C@H](CO)[C@@H](O)[C@H](O)[C@@H]3O)c(O)c(O)c1C2=O	none
Cc1cc(C)c(S(=O)(=O)N(CC(=O)O)C2CCCCC2)c(C)c1	Fluorescein fluor 2.6e-08M
COc1ccc(CNC(=O)c2cc3c(=O)n4ccccc4nc3n(Cc3cccnc3)c2=N)cc1	Fluorescein fluor 1.1e-07M, A488 fluor inconclusive
CCN(CC)c1ccc2cc(C(=O)Nc3cccnc3N3CCOCC3)c(=O)oc2c1	Fluorescein fluor 4e-08M, A488 fluor inconclusive
CC(c1ccccc1)C1C(C#N)=C(N)SC(N)=C1C#N (stereo not given)	none
O=C1CCCc2c1cc(C(=O)Nc1ccc(Cl)cn1)c(=O)n2-c1ccccc1	none
Cc1ccc(-c2c3c(=O)n(C)c(=O)n(C)c3c3nnc4ccccc4n23)cc1	Fluorescein fluor 1.1e-07M, A488 fluor inconclusive
O=C1c2c(O)cc(O)cc2O[C@@H](c2ccc(O)c(O)c2)[C@H]1O	Fluorescein fluor inconclusive
CSc1ccc(C2C(C#N)=C(N)Oc3c2ccc(=O)c2c(C)oc(C)c32)cc1 (stereo not given)	Fluorescein fluor inconclusive
CC1(NC[C@@H](O)COc2cccc3[nH]ccc23)CCC(C(C)(C)NC(=O)CBr)CC1 (stereo not given in full)	Fluorescein fluor inconclusive
Cn1c2ccccc2c(=O)n2c(=O)c3ccccc3cc12	Fluorescein fluor 3.9e-08M, A488 fluor inconclusive
COc1ccc(C2C=C(c3ccc(C)cc3)Nc3ncnn32)cc1 (stereo not given)	Fluorescein fluor 1.1e-08M
CCCCCCOC(=O)C(C#N)c1nc2ccccc2nc1N1CCCCC1 (stereo not given)	Fluorescein fluor 1e-08M
CCOC(=O)Nc1ccc(NCc2ccc(F)cc2)nc1N	Fluorescein fluor 1.6e-08M
O=C(NC12CC3CC(CC(C3)C1)C2)c1cnccn1	Fluorescein fluor 1.09e-08M, Texas Red fluor inconclusive
COc1ccc2cc(C(c3nnnn3CCc3ccccc3)N3CCC(O)CC3)c(=O)[nH]c2c1 (stereo not given)	Resorufin fluor 1.3e-08M, Fluorescein fluor 1.4e-08M, Rhodamine autofl 2.4e-08M, Texas Red fluor 4.1e-08M
O=c1c(-c2ccc(Cl)cc2)nc2cnc(N3CCOCC3)nc2n1C1CC1	Fluorescein fluor 1.05e-08M
O[C@@H]1CC[C@H]2Cc3ccccc3N=C21	none
COc1ccccc1C(=O)Nc1ccccn1	Fluorescein fluor inconclusive, Texas Red fluor inconclusive
Cn1c(=O)c2c(nc(/C=C\c3cccc(Cl)c3)n2C)n(C)c1=O	none
CC(=O)c1c[nH]c2ccc(C)cc2c1=O	Fluorescein fluor inconclusive
COc1ccccc1CN1CC[C@@]2(CCCN(C(=O)c3ccncc3)C2)C1	none
CC1=CC(=O)C2=C(C)CC[C@@H]3[C@H](OC(=O)[C@H]3C)[C@H]12	Fluorescein fluor inconclusive
COc1cccc(=O)c2c(C)oc(C)c12	Fluorescein fluor 7.14e-08M, A488 fluor inconclusive
COC(=O)[C@@H]1[C@@H]2C[C@H]3c4[nH]c5ccccc5c4CCN3C[C@@H]2CC[C@@H]1OS(=O)(=O)O	Fluorescein fluor inconclusive
C[C@@]12CCC(=O)C=C1CC[C@H]1[C@@H]2[C@@H](O)C[C@]2(C)[C@@H]1CC[C@@]2(O)C(=O)COC(=O)C1CCCC1	Fluorescein fluor inconclusive
CCc1cc2c(=O)c(-c3nc4ccccc4[nH]3)coc2cc1OC(=O)N1CCOCC1	Fluorescein fluor 1.1e-08M
Nc1ccn([C@@H]2O[C@@H](CO)[C@@H](O)[C@H]2O)c(=O)n1	Fluorescein fluor inconclusive
C=CCNC(=O)C(C#N)c1nc2ccccc2nc1N1CCCCCC1 (stereo not given)	Fluorescein fluor 1.3e-08M
CCOC(=O)Nc1cc(C)ccc1OC	Texas Red fluor inconclusive
COc1cc(/C=c2\s/c(=C(/C#N)C(=O)N3CCCC3)n(-c3ccccc3)c2=O)ccc1O	Fluorescein fluor inconclusive
